From PubChem BioAssay (NCI)
About 83,000 compounds went through this panel and 20% of them were active in at least one assay; those are over-represented in the sample as a whole.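 Single-concentration screen, 48 h exposure, 96-well plates. Endpoint: percent growth. Below 10 = active.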 Activity calls are given as the source filed them.

Experiments:
Test in all cases: NCI-60 one-dose screen, 48 h (100 = growth as untreated, 0 = no growth, -100 = all killed)
Settings in all cases: 10 µM unless noted
SK-MEL-2 melanoma = system: SK-MEL-2 melanoma
EKVX NSCLC = system: EKVX NSCLC
SN12C renal = system: SN12C renal
UO-31 renal = system: UO-31 renal
TK-10 renal = system: TK-10 renal
ACHN renal = system: ACHN renal
A498 renal = system: A498 renal
CCRF-CEM leukemia = system: CCRF-CEM leukemia
MOLT-4 leukemia = system: MOLT-4 leukemia
SR leukemia = system: SR leukemia
RPMI-8226 leukemia = system: RPMI-8226 leukemia
OVCAR-8 ovarian = system: OVCAR-8 ovarian
OVCAR-5 ovarian = system: OVCAR-5 ovarian
OVCAR-4 ovarian = system: OVCAR-4 ovarian
SK-OV-3 ovarian = system: SK-OV-3 ovarian
IGROV1 ovarian = system: IGROV1 ovarian
OVCAR-3 ovarian = system: OVCAR-3 ovarian
HS 578T breast = system: HS 578T breast
NCI/ADR-RES ovarian = system: NCI/ADR-RES ovarian
T-47D breast = system: T-47D breast

Measured: growth

COc1ccc(NC(=O)c2ccc(Nc3ncnc4[nH]c(C)c(C)c34)cc2)cc1
inactive: SK-MEL-2 melanoma 99.2% | EKVX NSCLC 102% | SN12C renal 95.6% | UO-31 renal 97.5% | TK-10 renal 93.7% | ACHN renal 107% | A498 renal 92.7% | CCRF-CEM leukemia 112% | MOLT-4 leukemia 95.1% | SR leukemia 89.3% | RPMI-8226 leukemia 111% | OVCAR-8 ovarian 98.9% | OVCAR-5 ovarian 108% | OVCAR-4 ovarian 126% | SK-OV-3 ovarian 109% | IGROV1 ovarian 110% | OVCAR-3 ovarian 103% | HS 578T breast 113% | NCI/ADR-RES ovarian 103% | T-47D breast 89.2%

COc1ccccc1C(=O)/C=C/c1cc2cccc(OC)c2[nH]c1=O
inactive: SK-MEL-2 melanoma 20% | OVCAR-5 ovarian 13.1% | OVCAR-4 ovarian 15.4% | SK-OV-3 ovarian 16.3% | HS 578T breast 39.3% | T-47D breast 11.3%
active: EKVX NSCLC 7.34% | SN12C renal -0.142% | UO-31 renal -48.6% | TK-10 renal 3.12% | ACHN renal 4% | A498 renal -15% | CCRF-CEM leukemia -4.86% | MOLT-4 leukemia 7.38% | SR leukemia -1.87% | RPMI-8226 leukemia -14.5% | OVCAR-8 ovarian -5.37% | IGROV1 ovarian 2.88% | OVCAR-3 ovarian -9.01% | NCI/ADR-RES ovarian 3.01%

CCCn1c2cc(OCc3cn(-c4ccc(Cl)cc4)nn3)ccc2c2ccnc(C)c21
inactive: SK-MEL-2 melanoma 87% | EKVX NSCLC 80.1% | SN12C renal 34.2% | UO-31 renal 46.4% | TK-10 renal 113% | ACHN renal 34.3% | A498 renal 76.2% | CCRF-CEM leukemia 56.8% | MOLT-4 leukemia 57.1% | RPMI-8226 leukemia 23.3% | OVCAR-8 ovarian 49.9% | OVCAR-5 ovarian 78% | OVCAR-4 ovarian 55.5% | SK-OV-3 ovarian 73.9% | IGROV1 ovarian 74% | OVCAR-3 ovarian 59.3% | HS 578T breast 75% | NCI/ADR-RES ovarian 66.3% | T-47D breast 52.2%
active: SR leukemia -32.4%

COc1cc(NC(=O)COc2cc(C)nc3ccc(OC)cc23)cc(OC)c1
inactive: SK-MEL-2 melanoma 92.2% | EKVX NSCLC 91.5% | SN12C renal 88.9% | UO-31 renal 69.8% | TK-10 renal 96.5% | ACHN renal 82% | A498 renal 63.7% | CCRF-CEM leukemia 82% | MOLT-4 leukemia 89.9% | RPMI-8226 leukemia 81.3% | OVCAR-8 ovarian 93.6% | OVCAR-5 ovarian 107% | OVCAR-4 ovarian 99% | SK-OV-3 ovarian 96.3% | IGROV1 ovarian 104% | OVCAR-3 ovarian 98.9% | HS 578T breast 95.1% | NCI/ADR-RES ovarian 86.6% | T-47D breast 95.8%
active: SR leukemia -8.57%

C=C(C)[C@@H]1CC[C@]2(C(=O)OCCOCCOCC[P+](c3ccccc3)(c3ccccc3)c3ccccc3)CC[C@]3(C)[C@H](CC[C@@H]4[C@@]5(C)CC[C@H](OC(C)=O)C(C)(C)[C@@H]5CC[C@]43C)[C@@H]12
active: SK-MEL-2 melanoma -75.6% | EKVX NSCLC -74.8% | SN12C renal -89.9% | UO-31 renal -95.1% | TK-10 renal -87.1% | ACHN renal -96.7% | A498 renal -94% | CCRF-CEM leukemia -41% | MOLT-4 leukemia -77.9% | SR leukemia -49.2% | RPMI-8226 leukemia -63.9% | OVCAR-8 ovarian -78.2% | OVCAR-5 ovarian -86.2% | OVCAR-4 ovarian -82.1% | SK-OV-3 ovarian -94.5% | IGROV1 ovarian -83.9% | OVCAR-3 ovarian -95.8% | HS 578T breast -48.3% | NCI/ADR-RES ovarian 4.3% | T-47D breast -76.7%

NS(=O)(=O)c1ccc(N2Cc3cc(Cl)ccc3OC3=C2C(=O)N(CC2CCCCC2)C3=O)cc1
active: SK-MEL-2 melanoma -72.3% | EKVX NSCLC -65.1% | SN12C renal -65.3% | UO-31 renal -84% | TK-10 renal -96.7% | ACHN renal -100% | A498 renal -72.2% | CCRF-CEM leukemia -38.8% | MOLT-4 leukemia -34.9% | SR leukemia -43.4% | RPMI-8226 leukemia -30% | OVCAR-8 ovarian -71.9% | OVCAR-5 ovarian -88.7% | OVCAR-4 ovarian -95.3% | IGROV1 ovarian -47.6% | OVCAR-3 ovarian -89.6% | NCI/ADR-RES ovarian 4.6% | T-47D breast -55.3%
inactive: SK-OV-3 ovarian 60% | HS 578T breast 14.5%

COc1ccc(-n2cc(COc3ccc4c5ccnc(C)c5n(CC(C)C)c4c3)nn2)cc1
inactive: SK-MEL-2 melanoma 87.7% | EKVX NSCLC 69% | SN12C renal 77% | UO-31 renal 71% | TK-10 renal 70.5% | ACHN renal 64.6% | A498 renal 53.6% | CCRF-CEM leukemia 72.9% | MOLT-4 leukemia 24.4% | SR leukemia 22.6% | RPMI-8226 leukemia 27.5% | OVCAR-8 ovarian 37.6% | OVCAR-5 ovarian 91.3% | OVCAR-4 ovarian 65.9% | SK-OV-3 ovarian 56.7% | IGROV1 ovarian 79% | OVCAR-3 ovarian 66.2% | HS 578T breast 49.7% | NCI/ADR-RES ovarian 53.9% | T-47D breast 39.2%

CCCCc1nc(Cl)c(C2CC(c3ccc(Cl)cc3)=NN2c2cc(Cl)cc(Cl)c2)[nH]1 (stereo not given)
inactive: SK-MEL-2 melanoma 96% | EKVX NSCLC 57.8% | SN12C renal 45.4% | UO-31 renal 52.7% | TK-10 renal 94.2% | ACHN renal 14.2% | A498 renal 84% | CCRF-CEM leukemia 51.6% | MOLT-4 leukemia 24.6% | SR leukemia 61.8% | RPMI-8226 leukemia 90.9% | OVCAR-8 ovarian 68.5% | OVCAR-5 ovarian 94.2% | OVCAR-4 ovarian 63.5% | SK-OV-3 ovarian 92.4% | IGROV1 ovarian 71.1% | OVCAR-3 ovarian 65.9% | HS 578T breast 59.6% | NCI/ADR-RES ovarian 78.8% | T-47D breast 75%

Sc1cccc2cccnc12
inactive: SK-MEL-2 melanoma 21.5% | EKVX NSCLC 29.2% | SN12C renal 39.3% | UO-31 renal 25.6% | TK-10 renal 48.3% | ACHN renal 30.1% | A498 renal 65.9% | CCRF-CEM leukemia 14.4% | MOLT-4 leukemia 22.2% | RPMI-8226 leukemia 26.5% | OVCAR-8 ovarian 27.1% | OVCAR-5 ovarian 59.6% | OVCAR-4 ovarian 36.3% | SK-OV-3 ovarian 45.5% | IGROV1 ovarian 36.9% | OVCAR-3 ovarian 17.9% | HS 578T breast 71.9% | NCI/ADR-RES ovarian 24.8% | T-47D breast 40.5%
active: SR leukemia 6.61%

O=C1C(=O)c2c(nc3ccc(Br)cn23)-c2ccccc21
active: SK-MEL-2 melanoma -73.5% | EKVX NSCLC -71.4% | SN12C renal -89% | UO-31 renal -100% | TK-10 renal -100% | ACHN renal -100% | CCRF-CEM leukemia -32.5% | MOLT-4 leukemia -55.1% | SR leukemia -27.6% | RPMI-8226 leukemia -47.6% | OVCAR-8 ovarian -90.7% | OVCAR-5 ovarian -76.9% | OVCAR-4 ovarian -95.1% | SK-OV-3 ovarian -97.6% | IGROV1 ovarian -51.5% | OVCAR-3 ovarian -51.4% | HS 578T breast -52.2% | NCI/ADR-RES ovarian -31.4% | T-47D breast -59.8%
inactive: A498 renal 39.4%

C=C1C(=O)O[C@H]2[C@H]1CCC(/C=N/c1ncc(Br)cc1N)=C\CC[C@@]1(C)O[C@@H]21
active: SN12C renal -24.8% | UO-31 renal -72.3% | TK-10 renal -4.72% | ACHN renal 2.47% | CCRF-CEM leukemia 0.102% | MOLT-4 leukemia -3.09% | SR leukemia -3.64% | RPMI-8226 leukemia -24.1% | OVCAR-8 ovarian 4.39% | IGROV1 ovarian -1.81% | OVCAR-3 ovarian -58.3% | T-47D breast 5.65%
inactive: SK-MEL-2 melanoma 46.6% | EKVX NSCLC 29% | A498 renal 78% | OVCAR-5 ovarian 49.4% | OVCAR-4 ovarian 37% | SK-OV-3 ovarian 69.3% | HS 578T breast 32.4% | NCI/ADR-RES ovarian 58%

O=C1Nc2ccc(Cl)cc2/C1=N/c1nc(-c2ccc(F)cc2)cs1
inactive: SK-MEL-2 melanoma 39.9% | EKVX NSCLC 44.5% | SN12C renal 54.8% | UO-31 renal 50.4% | TK-10 renal 59.2% | ACHN renal 48.5% | A498 renal 33.3% | CCRF-CEM leukemia 11.1% | OVCAR-8 ovarian 45.3% | OVCAR-5 ovarian 75% | OVCAR-4 ovarian 32.2% | SK-OV-3 ovarian 56.4% | IGROV1 ovarian 25.6% | OVCAR-3 ovarian 39.2% | HS 578T breast 38.5% | NCI/ADR-RES ovarian 79.8% | T-47D breast 25.3%
active: MOLT-4 leukemia 1.99% | SR leukemia 1.96% | RPMI-8226 leukemia 8.37%

NC(=N\N=C\c1ccccc1O)/C(N)=N/N=C/c1ccccc1O
active: OVCAR-4 ovarian 6.53%
inactive: SK-MEL-2 melanoma 94.8% | EKVX NSCLC 88.5% | SN12C renal 90.8% | UO-31 renal 70.2% | TK-10 renal 92.5% | ACHN renal 74.9% | A498 renal 79% | CCRF-CEM leukemia 80.1% | MOLT-4 leukemia 68.3% | SR leukemia 71.2% | RPMI-8226 leukemia 61.1% | OVCAR-8 ovarian 81.3% | OVCAR-5 ovarian 96.7% | SK-OV-3 ovarian 92.4% | IGROV1 ovarian 97.8% | OVCAR-3 ovarian 63.1% | HS 578T breast 68.8% | NCI/ADR-RES ovarian 83.3% | T-47D breast 64%

N#Cc1c(-c2ccc(F)cc2)nc(N/N=C/c2c[nH]c3ccccc23)nc1N1CCOCC1
active: SR leukemia 6.49%
inactive: SK-MEL-2 melanoma 53.4% | EKVX NSCLC 56.1% | SN12C renal 82.2% | UO-31 renal 34.5% | TK-10 renal 89.9% | ACHN renal 43.4% | A498 renal 25.6% | CCRF-CEM leukemia 40.5% | MOLT-4 leukemia 22% | RPMI-8226 leukemia 33.5% | OVCAR-8 ovarian 58% | OVCAR-5 ovarian 94.8% | OVCAR-4 ovarian 80.4% | SK-OV-3 ovarian 92.6% | IGROV1 ovarian 65.1% | OVCAR-3 ovarian 65.9% | HS 578T breast 34.4% | NCI/ADR-RES ovarian 61% | T-47D breast 76.4%

Nc1c(C(=O)Nc2ccccn2)sc2nc3c(cc12)CCCCC3
active: CCRF-CEM leukemia 6.92% | SR leukemia 8.04% | OVCAR-3 ovarian -3.52% | NCI/ADR-RES ovarian 9.19%
inactive: SK-MEL-2 melanoma 44.2% | EKVX NSCLC 37.8% | SN12C renal 39.4% | UO-31 renal 49% | TK-10 renal 71.9% | ACHN renal 52.6% | A498 renal 25.9% | MOLT-4 leukemia 15.5% | RPMI-8226 leukemia 11.4% | OVCAR-8 ovarian 19.1% | OVCAR-5 ovarian 39.6% | OVCAR-4 ovarian 53.5% | SK-OV-3 ovarian 36.2% | IGROV1 ovarian 44.9% | HS 578T breast 30.5% | T-47D breast 36.4%
